# Assay results as given in article PMC4336329 (PLoS ONE, 2015).
# Among all 310,000 compounds or so, about 14,000 (4.5%) showed an effect of 50% or more. The effect is printed as a negative number. Shown is part of a subset that was picked to be rich in strong results.
# Biological target: human ether-à-go-go-related gene (hERG) potassium channel (human, UniProt Q12809)
# Assay: primary screen, population patch clamp on CHO cells stably expressing hERG; higher = less effect of the substance
# 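Note: peak tail current of the secondary pulse compared with the same well before compound.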
# Chain of human ether-à-go-go-related gene (hERG) potassium channel (Q12809 whole entry, looked up): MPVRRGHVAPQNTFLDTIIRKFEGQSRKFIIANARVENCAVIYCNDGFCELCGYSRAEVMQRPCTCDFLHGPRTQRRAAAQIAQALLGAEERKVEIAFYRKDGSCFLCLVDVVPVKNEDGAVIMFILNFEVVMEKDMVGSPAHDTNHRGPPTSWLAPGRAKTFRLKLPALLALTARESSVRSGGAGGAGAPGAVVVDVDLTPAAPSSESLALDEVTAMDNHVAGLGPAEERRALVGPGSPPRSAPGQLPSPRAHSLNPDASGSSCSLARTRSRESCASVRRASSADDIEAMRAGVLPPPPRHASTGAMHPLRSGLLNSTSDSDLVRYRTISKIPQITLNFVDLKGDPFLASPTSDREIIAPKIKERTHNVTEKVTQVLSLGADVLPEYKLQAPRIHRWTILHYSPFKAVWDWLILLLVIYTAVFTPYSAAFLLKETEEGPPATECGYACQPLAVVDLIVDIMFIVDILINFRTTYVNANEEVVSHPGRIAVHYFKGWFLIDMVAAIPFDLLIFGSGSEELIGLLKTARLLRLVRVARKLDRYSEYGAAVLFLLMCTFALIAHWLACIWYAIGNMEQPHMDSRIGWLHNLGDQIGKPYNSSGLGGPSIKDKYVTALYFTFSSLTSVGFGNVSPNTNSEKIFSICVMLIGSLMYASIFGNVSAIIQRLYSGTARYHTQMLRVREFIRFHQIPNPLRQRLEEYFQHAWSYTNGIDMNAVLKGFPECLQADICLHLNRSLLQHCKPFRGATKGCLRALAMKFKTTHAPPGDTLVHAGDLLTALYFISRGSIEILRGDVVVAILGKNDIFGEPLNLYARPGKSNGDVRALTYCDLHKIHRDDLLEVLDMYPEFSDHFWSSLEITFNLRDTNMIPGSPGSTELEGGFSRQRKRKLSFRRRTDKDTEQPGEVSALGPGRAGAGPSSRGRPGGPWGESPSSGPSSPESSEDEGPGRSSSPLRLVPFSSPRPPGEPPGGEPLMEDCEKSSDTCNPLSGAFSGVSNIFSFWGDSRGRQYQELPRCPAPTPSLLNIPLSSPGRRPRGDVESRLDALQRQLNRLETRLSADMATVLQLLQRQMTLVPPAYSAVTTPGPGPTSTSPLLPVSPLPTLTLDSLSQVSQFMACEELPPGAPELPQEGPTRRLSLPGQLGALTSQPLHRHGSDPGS
row,Compound,"hERG current change (%, negative = inhibition) at 10uM"
1,C=C1SC(=Nc2c(C)cccc2Cl)N(C(=O)c2sc3ccccc3c2Cl)C12CCCCC2,25.8%
2,O=C(CSc1ccc2c(c1)OCCO2)NCCc1ccc(Cl)cc1Cl,-8.94%
3,CCCCC1(c2ccc(F)cc2)NC(=O)N(CC(=O)N2CCN(C(=O)c3ccco3)CC2)C1=O (stereo not drawn),-52.6%
4,CCOC(=O)c1c(-c2ccccc2)csc1NC(=S)NC,-3.27%
5,C=CCn1c(SCC(=O)Nc2cc(C)cc(C)c2)nnc1-c1cnccn1,-29.6%
6,C=CCc1ccc(OCCCNC2CCCC2)c(OC)c1,-48.1%
7,Cc1nn2c(NCc3cccnc3)c3c(nc2c1-c1ccccc1)CCC3,-34.2%
8,CCn1c(SCC(=O)Nc2ccc(OC)cc2)nc2nc3c(cc2c1=O)COC(C)(C)C3,-72.6%
9,COCC(C)n1c(C)cc(C(=O)COC(=O)/C=C/c2cccc(F)c2)c1C (stereo not drawn),-31.6%
10,Cn1c(=O)c2c(nc(CN3CCN(c4cccc(Cl)c4)CC3)n2CCc2ccccc2)n(C)c1=O,-20.1%
11,CCN(CCCNC(=O)CC(C(=O)N1CCc2ccccc21)n1ccnc1)c1ccccc1 (stereo not drawn),-45.6%
12,Br.Cn1c(=N)n(CC(=O)c2ccc(F)cc2)c2ccccc21,-23.2%
13,COc1ccc(OC)c(-c2csc(NC(=O)Cc3ccccc3OC)n2)c1,-0.305%
14,O=C(N/N=C1\C(=O)c2cccc3cccc1c23)c1ccc(O)cc1,8.35%
15,COc1ccc(Cn2nnnc2C(c2cc3cc(C)cc(C)c3[nH]c2=O)N2CCOCC2)cc1 (stereo not drawn),-58.2%
16,O=C(CN1CCC(C(=O)c2ccc(F)cc2)CC1)Nc1ccc(F)cc1,-64.7%
17,CN(Cc1ccccc1)C(=O)c1oc(=O)c2ccccc2c1-c1ccccc1,-13.1%
18,CC(C)[N+]12CCC(CC1)C(C(O)(c1ccccc1)c1ccccc1)C2.[I-] (stereo not drawn),16.9%
19,CCn1c(N2CCN(S(=O)(=O)CC)CC2)nc2ccccc21,-37.7%
20,Cc1ccc(NC(=O)CN2CCOCC2)cc1,14.1%
21,CC(C)=CCCC(C)CN1CCC(n2nccc2NC(=O)C2CCCC2)CC1 (stereo not drawn),-70.8%
22,COC(=O)[C@H](CC(C)C)NC(=O)Nc1ccccc1F,16.6%

row,Compound,"hERG current change (%, negative = inhibition) at 10uM"
1,COc1cc2c(cc1NC(=O)C(C)OC(=O)C1CC(=O)N(Cc3ccco3)C1)oc1ccccc12 (stereo not drawn),-1.77%
2,O=C(Nc1ccc(Cl)cc1C(=O)N1CCCC1)c1cccc([N+](=O)[O-])c1,-12%
3,CC(=O)Nc1scc(-c2ccccc2)[n+]1-c1ccc(C)cc1.[Br-],1.06%
4,CCCCCn1cnnc1SCC(=O)c1ccc2c(c1)OCO2,-27.9%
5,CCC1CCCCN1C(=O)c1ccc(OC2CCN(C(=O)COC)CC2)cc1 (stereo not drawn),6.08%
6,O=C(Nc1ccc(N2CCCC2)cc1)c1ccc2ccccc2c1,0.743%
7,O=C(CN1CCN(CC(=O)Nc2ccc(OCc3ccccc3)cc2)CC1)Nc1ccc(F)cc1,-72.5%
8,CCCN1C2CCCC1CC(NC(=O)c1ccc(OC)cc1)C2 (stereo not drawn),-30.1%
9,COc1ccc(CNc2nc3nc(C)c(Cl)c(C)n3n2)cc1,2.05%
10,CC(C)c1c(C(=O)N/N=C/c2ccsc2)nnn1-c1nonc1N,23.8%
11,CCCC1(CCC)C(=O)NC(=NCCc2ccc(OC)c(OC)c2)NC1=O,13.4%
12,O=C(c1cccc(F)c1)N1CCN(c2ccc([N+](=O)[O-])c(N3CCCCC3)c2)CC1,-6.87%
13,Cc1cccc(N=C2NN=C(c3ccccc3F)CS2)c1C,41.8%
14,O=C(N/C(=C/c1ccc(Br)cc1)C(=O)N1CCCCC1)c1ccccc1F,-40.7%
15,Cc1ccc(S(=O)(=O)N(C)CC(=O)N2CCN(Cc3ccc4c(c3)OCO4)CC2)cc1,-66.6%
16,CN1CCN(C(=O)c2cc(=O)c3cc(Cl)ccc3o2)CC1,-28.1%
17,Cc1ccc(/C=C/C(=O)OCC(=O)Nc2ccc3[nH]c(=O)[nH]c3c2)o1,2.52%
18,O=C(O)c1nc(-c2ccccc2)n(-c2ccccc2)n1,4.87%
19,C=CCn1c(O)c(C=Nc2c(C)n(C)n(-c3ccccc3)c2=O)c(=O)[nH]c1=O,-81.6%
20,COc1ccc(N(CC(=O)Nc2ccccc2C(=O)N2CCCC2)S(C)(=O)=O)cc1,27.7%
21,COc1cccc(Nc2c([N+](=O)[O-])cncc2[N+](=O)[O-])c1,-2.64%
22,Cc1cc(OCC(=O)Nc2ccc(OCc3ccccc3)cc2)nc(C(C)C)n1,3.36%

row,Compound,"hERG current change (%, negative = inhibition) at 10uM"
1,CCN1C(=O)NC(=O)/C(=C/c2cc(C)n(-c3sc(C)c(C)c3C#N)c2C)C1=O,-4.66%
2,CCOCCCNCc1ccc(OC)c(OC)c1.O=C(O)C(=O)O,3.24%
3,CC(O)C(=O)N/N=C/c1ccccc1C(=O)O (stereo not drawn),14%
4,CCOC(=O)C1(CCCc2ccccc2)CCN(C(=O)[C@@H]2C[C@@H](C)NC(=S)N2)CC1,-25.1%
5,COC(=O)C1CCN(C(=O)COc2ccc(N(C)S(=O)(=O)c3ccc(C)cc3)cc2)CC1,-33.8%
6,S=C(NCCN1CCOCC1)Nc1ccc(Br)cc1,5.71%
7,COc1ccc2c(c1)CCc1sc(NC(=O)c3ccc(C)cc3)nc1-2,10.9%
8,N=C1C(c2nc(-c3ccc(Cl)cc3)cs2)=C(O)CN1NC(=O)c1ccc(O)cc1,4.02%
9,Cc1nc(NCCc2ccccc2)c(C#N)c(C)c1[N+](=O)[O-],6.5%
10,O=C(NCCc1ccccc1)c1cnc2ccccn2c1=O,-12%
11,C=CCc1ccc(OCC(O)CN2CCCCC2C)c(OC)c1.Cl (stereo not drawn),-55.1%
12,CC(=O)c1ccc(-c2ccc(C(=O)N3CCN(c4ccc(F)cc4)CC3)o2)cc1,-16.7%
13,CCCC(CCC(=O)Nc1ccn(-c2ccccc2)n1)C(=O)O (stereo not drawn),4.5%
14,CCn1cnc2c(oc3ccccc32)c1=O,18.3%
15,CN1CCN(c2ccccc2NC(=O)c2ccc(OCc3ccccc3)cc2)CC1,-41.9%
16,O=C(NC1CN2CCC1CC2)c1cccc(Cl)c1 (stereo not drawn),3.72%
17,CN(Cc1cccs1)c1nc(-c2cccnc2)nc2ccccc12,-53.5%
18,CCCNC(=O)C12CCC(C)(C(=O)O1)C2(C)C (stereo not drawn),17.2%
19,CCN(CC)c1ccc(N=Cc2c(O)n(-c3ccccc3C)c(=O)[nH]c2=O)cc1,-29.2%
20,O=C(O)Cc1ccc(NC(=O)c2ccc3c(c2)C(=O)N(CC2CCCO2)C3=O)cc1 (stereo not drawn),12.6%
21,CC(=O)[C@@H]1[C@@H](C)N(Cc2ccccc2)C(=O)N[C@H]1c1ccccc1,10.4%
22,CC1=CC=CC2=N/C(=N\S(=O)(=O)c3ccc(F)cc3F)c3ccccc3CN12,-20.3%

row,Compound,"hERG current change (%, negative = inhibition) at 10uM"
1,CCN1/C(=C\C(C)=O)Sc2ccc(OC)cc21,13.9%
2,COc1ccc2nc(-c3ccccc3)[nH]c2c1,-1.4%
3,CN1CCSc2ccc(C(=O)NCc3cccc(F)c3)cc21,16.6%
4,COc1ccc(C)cc1NC(=O)C1CCCN(S(=O)(=O)c2ccc(-n3cnnn3)cc2)C1 (stereo not drawn),-69.8%
5,Cc1ccc(S(=O)(=O)N2CCN(c3cc4c(cc3[N+](=O)[O-])n(C)c(=O)n4C)CC2)cc1,-4.2%
6,O=C(O)c1ccc2ccccc2c1O.OCc1cc(C(O)CNCCCCCCOCCCCc2ccccc2)ccc1O (stereo not drawn),-45.5%
7,O=C(/C=C/c1ccccc1Cl)N1CCCN(C(=O)/C=C/c2ccccc2Cl)CC1,-26.1%
8,CCOc1ccc(OCC(=O)Nc2ccc(OC)cc2[N+](=O)[O-])cc1,3.3%
9,C=CCn1cc(/C=N\NC(=O)c2cc3c(ccc4ccccc43)o2)c2ccccc21,-4.85%
10,COc1ccccc1OCCCCN1CCN(C(c2ccccc2)c2ccccc2)CC1.O=C(O)C(=O)O,-73%
11,O=C(Nc1ncnc2sc3c(c12)CCCC3)c1ccncc1,-14.2%
12,CCCn1nnc(NC(=O)c2ccc(OC)cc2)n1,2.42%
13,Cc1ccc(Sc2nc(-c3ccccc3)nnc2C(F)(F)F)cc1,11.7%
14,CCC(=O)N1CCN(c2ccccc2NC(=O)c2ccc(-c3cccc([N+](=O)[O-])c3)o2)CC1,-34.1%
15,CCCCNC(=O)CSc1nnc(-c2cccc(S(=O)(=O)N3CCOCC3)c2)o1,-18.1%
16,O=C(Nc1cc(F)ccc1F)c1cccc(-n2cnnn2)c1,-18.3%
17,CCOc1cccc(CN(C)CC2CCCN(CCc3ccc(Cl)cc3)C2)c1O (stereo not drawn),-69.7%
18,Cl.OC(COc1ccc(OCC(O)CN2CCCCCC2)cc1)CN1CCCCCC1 (stereo not drawn),9.75%
19,O=C(c1ccccc1F)N1CCN(c2ccccn2)CC1,4.54%
20,Cc1cccc(NC(=O)CN2CCN(CC(=O)Nc3cccc(C)c3)CC2)c1,-63.7%
21,C#Cc1ccc(CN2CCCC(C(=O)Nc3ccccc3Oc3cccnc3)C2)cc1 (stereo not drawn),-58.5%
